Laboratory results taken from PubChem BioAssay (EPA / NIEHS).
Inconclusive results are not listed. Activity calls are given as the source filed them. The calls were made as follows, unless noted: active = hit-call score of the fitted dose curve at least 0.9, where 1 is the maximum; inactive = score below 0.9.

How the values were obtained:
[1] = biological target: Hepatocyte nuclear factor 4-alpha (Homo sapiens) (UniProt P41235); assay: ATG_HNF4a_TRANS: Attagene TRANS-FACTORIAL HepG2 Assay for human Hepatocyte Nuclear Factor 4 alpha (HNF4a) (AID 2282982; active = hit-call score of the fitted dose curve at least 0.9, where 1 is the maximum); conditions: HepG2 HNF4a transactivation reporter, mRNA readout
Hepatocyte nuclear factor 4-alpha (Homo sapiens), sequence (P41235 whole entry, looked up): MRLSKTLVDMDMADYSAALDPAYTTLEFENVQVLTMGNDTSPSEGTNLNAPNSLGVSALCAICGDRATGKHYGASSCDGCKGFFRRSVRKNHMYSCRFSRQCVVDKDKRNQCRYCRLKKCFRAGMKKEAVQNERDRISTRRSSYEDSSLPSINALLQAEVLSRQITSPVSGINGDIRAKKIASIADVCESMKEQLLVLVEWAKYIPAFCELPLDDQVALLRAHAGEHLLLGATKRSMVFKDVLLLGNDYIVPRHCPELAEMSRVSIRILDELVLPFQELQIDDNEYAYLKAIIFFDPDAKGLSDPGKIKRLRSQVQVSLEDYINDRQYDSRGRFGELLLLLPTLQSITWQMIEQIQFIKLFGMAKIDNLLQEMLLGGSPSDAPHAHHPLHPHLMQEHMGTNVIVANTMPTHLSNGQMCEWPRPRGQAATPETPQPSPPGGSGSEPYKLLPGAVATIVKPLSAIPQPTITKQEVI
Method in brief: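 Transient MRTU transfection of HepG2, 24 h dosing. Readout: reporter mRNA via RT-PCR + capillary electrophoresis, fluorescence; activity fit upward relative to DMSO control.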

[2] = ATG_M_32_TRANS: Attagene TRANS-FACTORIAL HepG2 Assay for M32 Transcription Factor (Internal Marker) (AID 2282984; active = hit-call score of the fitted dose curve at least 0.9, where 1 is the maximum;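 also: transcript level of a background control reporter unit measured by RT-PCR and capillary electrophoresis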); conditions: HepG2 Attagene TRANS M32 internal marker reporter
Method in brief: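 Read-out: fluorescent reporter cDNA fragments resolved by capillary electrophoresis after RT-PCR of total RNA. Transfected HepG2 cells were exposed to chemical for 24 h. Activity scored in the positive direction relative to DMSO.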

[3] = biological target: Transcriptional activator Myb (Homo sapiens) (UniProt P10242); assay: ATG_Myb_CIS: Attagene CIS-FACTORIAL HepG2 Assay for human Myeloblastosis (Myb) Proto-Oncogene Transcription Factor (AID 2282986); conditions: HepG2 Attagene CIS-FACTORIAL Myb reporter transcription; actives raise or lower the signal
Transcriptional activator Myb (Homo sapiens), sequence (P10242 whole entry, looked up): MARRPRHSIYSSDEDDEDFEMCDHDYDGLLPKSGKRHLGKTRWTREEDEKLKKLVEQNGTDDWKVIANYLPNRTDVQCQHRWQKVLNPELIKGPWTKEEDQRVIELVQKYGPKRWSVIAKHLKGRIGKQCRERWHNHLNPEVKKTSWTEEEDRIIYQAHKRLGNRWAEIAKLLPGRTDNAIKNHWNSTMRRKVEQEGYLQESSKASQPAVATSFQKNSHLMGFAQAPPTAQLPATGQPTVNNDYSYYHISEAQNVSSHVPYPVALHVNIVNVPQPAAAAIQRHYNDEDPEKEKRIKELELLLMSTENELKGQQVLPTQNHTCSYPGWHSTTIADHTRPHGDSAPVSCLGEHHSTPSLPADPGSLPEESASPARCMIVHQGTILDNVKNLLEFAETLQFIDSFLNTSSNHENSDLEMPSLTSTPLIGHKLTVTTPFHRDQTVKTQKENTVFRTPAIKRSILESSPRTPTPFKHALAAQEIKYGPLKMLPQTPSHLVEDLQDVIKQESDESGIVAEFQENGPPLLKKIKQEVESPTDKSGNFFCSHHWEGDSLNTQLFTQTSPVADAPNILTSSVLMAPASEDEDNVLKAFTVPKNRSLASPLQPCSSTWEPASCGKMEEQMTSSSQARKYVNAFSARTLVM
Method in brief: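 Steps: transfect HepG2 with cis-regulated reporter units; dose with chemical for 24 h; isolate RNA, reverse-transcribe, PCR-amplify and FAM-label reporter sequences; digest with HpaI; resolve by capillary electrophoresis. Activity fitted in both directions relative to DMSO.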

[4] = biological target: Nuclear respiratory factor 1 (Homo sapiens) (UniProt Q16656); assay: ATG_NRF1_CIS: Attagene CIS-FACTORIAL HepG2 Assay for human Nuclear Respiratory Factor 1 (NRF1) Orphan Gene (AID 2282987); conditions: HepG2 NRF1 cis-element reporter, Attagene multiplex; actives raise or lower the signal
Nuclear respiratory factor 1 (Homo sapiens), sequence (Q16656 whole entry, looked up, the tested form may be a part): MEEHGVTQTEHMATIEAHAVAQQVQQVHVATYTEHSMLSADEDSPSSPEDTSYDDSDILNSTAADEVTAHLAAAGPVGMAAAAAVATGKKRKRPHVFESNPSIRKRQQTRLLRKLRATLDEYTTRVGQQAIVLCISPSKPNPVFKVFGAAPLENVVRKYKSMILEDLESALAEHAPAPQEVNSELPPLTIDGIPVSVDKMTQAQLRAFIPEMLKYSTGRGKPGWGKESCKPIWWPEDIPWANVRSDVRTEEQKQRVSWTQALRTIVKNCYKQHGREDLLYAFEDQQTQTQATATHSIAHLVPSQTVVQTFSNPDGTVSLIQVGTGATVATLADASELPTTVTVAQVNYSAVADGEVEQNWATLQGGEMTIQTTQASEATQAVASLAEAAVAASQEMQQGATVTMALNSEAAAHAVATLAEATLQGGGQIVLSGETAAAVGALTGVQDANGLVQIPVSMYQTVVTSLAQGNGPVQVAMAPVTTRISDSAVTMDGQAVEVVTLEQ
Method in brief: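 Fluorescence intensity of labelled reporter cDNA fragments, resolved by capillary electrophoresis, served as readout for NRF1 cis-element activity. Transiently transfected HepG2 cells were dosed for 24 hours; activity in either direction was fitted against DMSO negative control.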

[5] = ATG_NFI_CIS: Attagene CIS-FACTORIAL HepG2 Assay for human Nuclear Factor I (NFI) (AID 2282989); conditions: HepG2 cis-regulatory reporter, NFI response element transcription; actives raise or lower the signal
Method in brief: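 Reporter transcription driven by endogenous transcription factors in HepG2 cells; 24 h treatment. Quantitation by labelled RT-PCR fragments on capillary electrophoresis, gain- or loss-of-signal relative to DMSO.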

[6] = biological target: Myc proto-oncogene protein (Homo sapiens) (UniProt P01106); assay: ATG_Myc_CIS: Attagene CIS-FACTORIAL HepG2 Assay for human Myelocytomatosis (Myc) Proto-Oncogene Transcription Factor (AID 2282990); conditions: HepG2, Attagene cis-reporter transcription factor activity; actives raise or lower the signal
Myc proto-oncogene protein (Homo sapiens), sequence (P01106 whole entry, looked up, the tested form may be a part): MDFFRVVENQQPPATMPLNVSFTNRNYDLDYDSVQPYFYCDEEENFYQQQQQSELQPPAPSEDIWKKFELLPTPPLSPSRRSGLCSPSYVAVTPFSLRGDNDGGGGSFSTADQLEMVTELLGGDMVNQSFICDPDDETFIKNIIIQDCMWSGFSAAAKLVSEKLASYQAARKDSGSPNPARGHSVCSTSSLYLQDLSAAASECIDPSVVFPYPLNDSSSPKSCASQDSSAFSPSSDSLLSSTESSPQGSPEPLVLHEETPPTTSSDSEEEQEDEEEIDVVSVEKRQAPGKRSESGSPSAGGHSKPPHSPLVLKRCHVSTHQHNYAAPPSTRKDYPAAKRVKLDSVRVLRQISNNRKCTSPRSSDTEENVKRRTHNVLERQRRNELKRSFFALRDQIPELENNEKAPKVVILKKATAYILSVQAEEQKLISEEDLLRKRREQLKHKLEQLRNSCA
Method in brief: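 Fluorescence intensity of reporter-specific cDNA fragments, separated by capillary electrophoresis, gives the signal. Transfected HepG2 cells carrying cis-promoter reporter constructs are incubated with compound for 24 h; DMSO serves as baseline.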

[7] = ATG_NF_kB_CIS: Attagene CIS-FACTORIAL HepG2 Assay for human Nuclear Factor Kappa B (NF-kB) (AID 2282991); conditions: HepG2 Attagene cis-factorial NF-kB reporter mRNA; actives raise or lower the signal
Method in brief: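 Endogenous transcription factor activity in HepG2 was captured via cis-regulated reporter constructs; after 24 h dosing, reporter mRNA was reverse-transcribed, amplified, fluorescently labelled and sized by capillary electrophoresis, with activity fitted bidirectionally relative to DMSO.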

[8] = ATG_NRF2_ARE_CIS: Attagene CIS-FACTORIAL HepG2 Assay for human Nuclear Factor Erythroid 2 Related Factor 2 (NFR2) response to Antioxidant Response Elements (ARE) (AID 2282992); conditions: HepG2 Attagene ARE/NRF2 reporter, transcription factor activity; actives raise or lower the signal;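 as to AC50: reporter mRNA level measured by RT-PCR and capillary electrophoresis fluorescence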
Method in brief: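 Readout: reporter mRNA quantified by RT-PCR plus FAM-labelled primer extension, HpaI digestion and capillary electrophoresis, 24 h after dosing transfected HepG2 cells. Gain or loss of signal is fitted bidirectionally against DMSO baseline.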

[9] = ATG_Oct_MLP_CIS: Attagene CIS-FACTORIAL HepG2 Assay for human Octamer-Binding Transcription Factor (Oct) (AID 2282993); conditions: HepG2 Attagene cis-factorial Oct reporter, mRNA; actives raise or lower the signal
Method in brief: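 Transfected HepG2 cells, 24 h treatment. Reporter mRNA quantified by RT-PCR–capillary electrophoresis; bidirectional fitting against DMSO.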

[10] = biological target: Cellular tumor antigen p53 (Homo sapiens) (UniProt P04637); assay: ATG_p53_CIS: Attagene CIS-FACTORIAL HepG2 Assay for human p53 Transcription Factor (AID 2282994); conditions: HepG2 p53 cis-element reporter, Attagene mRNA; actives raise or lower the signal
Cellular tumor antigen p53 (Homo sapiens), sequence (P04637 whole entry, looked up): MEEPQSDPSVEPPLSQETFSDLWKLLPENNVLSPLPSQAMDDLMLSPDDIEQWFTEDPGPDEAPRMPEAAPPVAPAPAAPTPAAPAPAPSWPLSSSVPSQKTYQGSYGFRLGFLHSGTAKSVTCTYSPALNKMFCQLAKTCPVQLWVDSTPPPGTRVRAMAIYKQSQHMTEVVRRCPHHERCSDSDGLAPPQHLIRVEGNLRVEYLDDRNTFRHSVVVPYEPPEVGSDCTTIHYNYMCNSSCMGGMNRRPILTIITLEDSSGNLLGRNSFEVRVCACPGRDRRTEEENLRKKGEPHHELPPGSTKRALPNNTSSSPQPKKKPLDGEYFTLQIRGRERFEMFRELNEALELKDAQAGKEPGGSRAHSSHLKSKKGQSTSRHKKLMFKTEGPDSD
Method in brief: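 Read-out: reporter mRNA by RT-PCR plus capillary electrophoresis with fluorescence detection. Human HepG2 liver cells carried transfected multi-reporter cis-element constructs, dosed 24 h. Gain or loss of signal fitted bidirectionally against DMSO control.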

[11] = ATG_M_06_TRANS: Attagene TRANS-FACTORIAL HepG2 Assay for M06 Transcription Factor (Internal Marker) (AID 2282983; active = hit-call score of the fitted dose curve at least 0.9, where 1 is the maximum;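 also: reporter transcript level by RT-PCR then capillary electrophoresis fluorescence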); conditions: HepG2 Attagene TRANS M06 internal marker reporter
Method in brief: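 Read-out: fluorescent reporter cDNA fragments resolved by capillary electrophoresis after RT-PCR and HpaI cut. Source cells were HepG2 carrying transfected multi-reporter GAL4 constructs, dosed 24 h. Increase over DMSO control analysed.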

[12] = biological target: Nuclear receptor subfamily 4 group A member 2 (Homo sapiens) (UniProt P43354); assay: ATG_NURR1_TRANS: Attagene TRANS-FACTORIAL HepG2 Assay for human Nuclear Receptor Related Protein 1 (NURR1) (AID 2282985; active = hit-call score of the fitted dose curve at least 0.9, where 1 is the maximum); conditions: HepG2 Attagene TRANS reporter, mRNA readout
Nuclear receptor subfamily 4 group A member 2 (Homo sapiens), sequence (P43354 whole entry, looked up, the tested form may be a part): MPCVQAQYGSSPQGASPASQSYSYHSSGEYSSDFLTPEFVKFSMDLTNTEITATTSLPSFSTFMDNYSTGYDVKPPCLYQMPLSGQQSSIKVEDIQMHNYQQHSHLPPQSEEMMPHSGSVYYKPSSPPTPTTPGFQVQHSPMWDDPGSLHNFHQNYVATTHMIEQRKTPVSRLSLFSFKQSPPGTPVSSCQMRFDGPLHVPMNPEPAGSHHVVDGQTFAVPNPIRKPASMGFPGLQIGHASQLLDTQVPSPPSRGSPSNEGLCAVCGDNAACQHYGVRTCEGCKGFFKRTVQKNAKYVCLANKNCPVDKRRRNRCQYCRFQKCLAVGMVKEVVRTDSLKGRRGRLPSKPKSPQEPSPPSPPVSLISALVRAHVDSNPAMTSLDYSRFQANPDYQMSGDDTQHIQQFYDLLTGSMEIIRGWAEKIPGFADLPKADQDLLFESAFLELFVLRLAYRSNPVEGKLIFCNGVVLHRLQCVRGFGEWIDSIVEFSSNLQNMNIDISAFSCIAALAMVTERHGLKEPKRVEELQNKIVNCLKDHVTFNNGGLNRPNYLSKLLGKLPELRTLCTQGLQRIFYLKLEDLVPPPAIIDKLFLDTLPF
Method in brief: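 Read-out: reporter mRNA induction by RT-PCR plus capillary electrophoresis with fluorescence detection, after 24 h dosing of transfected HepG2 cells. Exogenous NR-Gal4 chimera activity drives GAL4-UAS reporter; activity fitted upward versus DMSO.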

[13] = BSK_3C_TissueFactor: BioMAP Diversity Plus: 3C Assay for Tissue Factor Biomarker Activity (AID 2282997); conditions: BioMAP 3C HUVEC, tissue factor biomarker readout; actives raise or lower the signal
Method in brief: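 HUVEC, 3C system, 24 h post-dose; Tissue Factor by ELISA; bidirectional fit vs DMSO baseline.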

[14] = BSK_3C_uPAR: BioMAP Diversity Plus: 3C Assay for Urokinase-type plasminogen activator receptor (uPAR) Biomarker Activity (AID 2282998); conditions: BioMAP 3C HUVEC, uPAR biomarker ELISA; actives raise or lower the signal
Method in brief: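 Readout: ELISA for surface uPAR. System: human umbilical vein endothelial primary cells, 24 h after chemical exposure. Analysis: bidirectional fit, DMSO baseline.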

[15] = BSK_3C_VCAM1: BioMAP Diversity Plus: 3C Assay for Vascular cell adhesion molecule 1 (VCAM1) Biomarker Activity (AID 2282999); conditions: BioMAP 3C HUVEC, VCAM1 ELISA, cytokine-stimulated; actives raise or lower the signal
Method in brief: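 HUVEC primary cells, 24 h compound exposure; VCAM-1 by ELISA; gain/loss of signal fitted bidirectionally vs DMSO baseline.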

[16] = BSK_4H_Eotaxin3: BioMAP Diversity Plus: 4H Assay for Eotaxin 3 Biomarker Activity (AID 2283000); conditions: primary human endothelial cells (HUVEC); actives raise or lower the signal
Method in brief: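 Readout is Eotaxin-3 (CCL26) level by ELISA in primary human umbilical vein endothelial cells harvested 24 h after chemical exposure; activity fitted in both directions against DMSO control.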

[17] = biological target: Oxysterols receptor LXR-beta (Homo sapiens) (UniProt P55055); assay: ATG_LXRb_TRANS: Attagene TRANS-FACTORIAL HepG2 Assay for human Liver X Receptor beta (LXRb) (AID 2282981; active = hit-call score of the fitted dose curve at least 0.9, where 1 is the maximum); conditions: HepG2 Attagene TRANS GAL4-LXRb reporter, mRNA
Oxysterols receptor LXR-beta (Homo sapiens), sequence (P55055 whole entry, looked up, the tested form may be a part): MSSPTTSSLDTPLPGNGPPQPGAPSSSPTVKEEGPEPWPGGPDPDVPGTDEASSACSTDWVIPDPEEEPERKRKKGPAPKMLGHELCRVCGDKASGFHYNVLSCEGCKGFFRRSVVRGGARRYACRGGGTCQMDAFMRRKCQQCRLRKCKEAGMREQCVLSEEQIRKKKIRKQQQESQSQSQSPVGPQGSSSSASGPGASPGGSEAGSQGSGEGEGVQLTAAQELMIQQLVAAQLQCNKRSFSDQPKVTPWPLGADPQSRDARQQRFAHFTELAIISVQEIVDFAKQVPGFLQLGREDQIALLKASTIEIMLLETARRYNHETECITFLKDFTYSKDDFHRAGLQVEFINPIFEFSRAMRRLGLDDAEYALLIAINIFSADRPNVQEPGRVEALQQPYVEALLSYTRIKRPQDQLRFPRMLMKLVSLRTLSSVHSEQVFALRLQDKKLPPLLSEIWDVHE
Method in brief: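 Readout: fluorescent reporter mRNA fragments resolved by capillary electrophoresis after RT-PCR. System: transiently transfected human HepG2, exogenous LXRb-Gal4 chimera driving GAL4-UAS reporter, 24 h dosing. Activity fitted upward against DMSO baseline.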

Measured: AC50

COc1cc2c(cc1OC)[C@@]13CCN4CC5=CCO[C@H]6CC(=O)N2[C@H]1[C@H]6[C@H]5C[C@H]43
inactive: [1] | [2] | [3] | [4] | [5] | [6] | [7] | [8] | [9] | [10]

O=CC=O
inactive: [1] | [11] | [3] | [4] | [5] | [6] | [8]

O=[N+]([O-])c1c(Cl)c(Cl)cc(Cl)c1Cl
inactive: [2] | [3] | [4] | [5] | [6] | [7] | [9] | [10]
active: [8] 57.3 µM

CCCCC(CC)CO[N+](=O)[O-] (stereo not drawn)
active: [8] 167 µM | [13] 28.6 µM | [16] 30.4 µM
inactive: [1] | [11] | [2] | [12] | [3] | [4] | [5] | [6] | [9] | [10] | [14] | [15]

CC(C)OC(=O)Nc1ccccc1
inactive: [17] | [11] | [2] | [3] | [4] | [5] | [6] | [7] | [8] | [9] | [10]

Cl/C=C/Cl
inactive: [17] | [1] | [11] | [3] | [4] | [5] | [6] | [7] | [8] | [9] | [10]

C[C@@H](Oc1ccc(Cl)cc1Cl)C(=O)O
inactive: [1] | [11] | [12] | [3] | [5] | [6] | [7] | [8] | [9] | [10]

O=Cc1cccc(Oc2ccccc2)c1
inactive: [1] | [11] | [2] | [12] | [3] | [4] | [5] | [6] | [7] | [8] | [9] | [13] | [14] | [15] | [16]

CCOC(=O)/C=C(C)/C=C/C[C@@H](C)CCCC(C)C
inactive: [1] | [11] | [2] | [10]
active: [12] 125 µM | [3] 152 µM | [5] 180 µM | [6] 182 µM | [7] 43.2 µM | [8] 56.5 µM | [9] 25 µM | [13] 15.6 µM | [14] 33.1 µM | [15] 26.6 µM | [16] 30 µM

Nc1cccc2ccccc12
inactive: [17] | [12] | [3] | [4] | [5] | [6] | [14] | [15] | [16]
active: [8] 77.9 µM | [13] 12.4 µM

O=C(NCO)NCO
inactive: [17] | [1] | [11] | [3] | [4] | [5] | [6] | [7] | [8] | [9]

COP(=S)(OC)Oc1c(Cl)cc(C)cc1Cl
inactive: [17] | [2] | [12] | [3] | [4] | [5] | [6] | [7] | [9] | [10] | [13] | [14] | [15]
active: [8] 29.2 µM | [16] 5.75 µM

Cc1cc(Cl)ccc1O[C@H](C)C(=O)O
inactive: [1] | [11] | [12] | [3] | [4] | [5] | [6] | [7] | [8] | [9] | [10]

OCC(O)CCl (stereo not drawn)
inactive: [17] | [11] | [12] | [3] | [5] | [6] | [7] | [8] | [9]

CCCCCCCCSC(=O)Oc1cc(Cl)nnc1-c1ccccc1
active: [5] 73.7 µM | [8] 52.7 µM
inactive: [12] | [3] | [4] | [6] | [7] | [10]

CC(C)(c1ccc(OCC2CO2)cc1)c1ccc(OCC2CO2)cc1 (stereo not drawn)
inactive: [17] | [2] | [12] | [3] | [4] | [5] | [6] | [7]
active: [8] 8.41 µM | [9] 24.9 µM | [10] 56.2 µM

ClC1=C(Cl)[C@]2(Cl)[C@H]3[C@H]([C@H]4C=C[C@H]3C4)[C@@]1(Cl)C2(Cl)Cl
active: [13] 2.35 µM | [14] 3.97 µM | [15] 3.97 µM | [16] 20 µM
inactive: [11] | [2] | [12] | [3] | [4] | [5] | [6] | [8] | [9] | [10]

O=P(O)(O)CN(CP(=O)(O)O)CP(=O)(O)O
inactive: [17] | [1] | [2] | [12] | [3] | [4] | [5] | [6] | [7] | [8] | [10]
